Source: paper PMC4336329 (PLoS ONE, 2015)
About 14,000 (4.5%) of roughly 310,000 compounds showed an effect of 50% or more. The effect is printed as a negative number. This is one part of a sample in which strong results are shown more often than they occur.

The compounds below were run against human ether-à-go-go-related gene (hERG) potassium channel (human, UniProt Q12809) (assay: primary screen, population patch clamp on CHO cells stably expressing hERG; higher = less effect of the substance).
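Further: peak tail current of the secondary pulse compared with the same well before compound.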

Sequence of human ether-à-go-go-related gene (hERG) potassium channel (Q12809 whole entry, looked up): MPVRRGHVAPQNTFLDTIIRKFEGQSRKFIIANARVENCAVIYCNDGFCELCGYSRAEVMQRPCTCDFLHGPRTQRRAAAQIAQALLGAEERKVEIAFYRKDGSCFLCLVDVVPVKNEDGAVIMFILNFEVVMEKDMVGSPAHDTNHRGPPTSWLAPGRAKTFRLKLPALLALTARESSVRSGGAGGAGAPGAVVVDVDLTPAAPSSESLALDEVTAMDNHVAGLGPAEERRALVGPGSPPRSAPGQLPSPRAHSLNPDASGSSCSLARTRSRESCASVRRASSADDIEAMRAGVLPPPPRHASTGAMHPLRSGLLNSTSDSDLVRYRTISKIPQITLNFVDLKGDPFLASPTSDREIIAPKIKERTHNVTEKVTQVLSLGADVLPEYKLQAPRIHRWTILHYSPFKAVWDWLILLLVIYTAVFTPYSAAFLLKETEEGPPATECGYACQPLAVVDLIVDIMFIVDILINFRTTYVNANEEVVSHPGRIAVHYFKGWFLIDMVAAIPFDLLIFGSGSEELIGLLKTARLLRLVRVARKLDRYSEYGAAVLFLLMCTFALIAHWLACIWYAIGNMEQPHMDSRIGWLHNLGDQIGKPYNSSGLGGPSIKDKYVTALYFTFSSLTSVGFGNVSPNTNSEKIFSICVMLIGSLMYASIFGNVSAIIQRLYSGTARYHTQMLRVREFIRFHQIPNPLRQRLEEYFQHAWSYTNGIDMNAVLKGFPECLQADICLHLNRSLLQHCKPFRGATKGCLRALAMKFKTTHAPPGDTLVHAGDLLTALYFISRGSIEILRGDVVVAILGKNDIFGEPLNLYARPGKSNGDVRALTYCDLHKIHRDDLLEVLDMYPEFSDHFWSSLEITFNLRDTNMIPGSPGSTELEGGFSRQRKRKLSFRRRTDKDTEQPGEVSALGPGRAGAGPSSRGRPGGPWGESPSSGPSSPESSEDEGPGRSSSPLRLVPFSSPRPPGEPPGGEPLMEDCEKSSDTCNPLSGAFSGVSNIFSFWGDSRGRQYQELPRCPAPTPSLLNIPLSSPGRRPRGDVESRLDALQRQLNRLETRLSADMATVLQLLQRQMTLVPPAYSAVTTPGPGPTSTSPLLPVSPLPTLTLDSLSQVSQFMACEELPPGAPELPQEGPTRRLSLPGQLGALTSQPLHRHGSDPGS

| Compound | hERG current change (%, negative = inhibition) at 10uM |
| --- | --- |
| O=C(c1ccc2c(c1)OCCO2)C1CCN(C(=O)c2ccc(F)c(F)c2)CC1 | -15.7% |
| COc1ccccc1C(=O)NC(=O)COC(=O)c1oc2ccccc2c1C | 1.8% |
| Cc1nn2c(C(F)(F)F)cc(-c3ccc(Cl)cc3)nc2c1C(=O)N1CCOCC1 | -13.6% |
| c1cnc2ccc(C(c3nnnn3C3CCCC3)N3CCN4CCCC4C3)cc2c1 (centres unmarked) | -45.2% |
| O=C1NC(=O)C(CCc2ccncc2)(CCc2ccncc2)C(=O)N1Cc1ccccc1 | -72.5% |
| Cc1cccc2sc(N(CCCN(C)C)C(=O)CCc3ccccc3)nc12.Cl | -54.1% |
| CCN(CC)S(=O)(=O)c1ccc(S(=O)(=O)N2CCN(CCC#N)CC2)cc1 | 8.45% |
| CCc1ccc(NC(=O)NCC2CCN(Cc3cccc(Cl)c3)CC2)cc1 | -82.9% |
| Cc1nc2ccccc2c(=O)[nH]1 | 3.94% |
| O=C(COC(=O)C1CC2C=CC1C2)Nc1cccc(S(=O)(=O)N2CCCCCC2)c1 (centres unmarked) | -23.2% |
| COc1cccc(Nc2ncnc3sc(C)cc23)c1.Cl | -8.64% |
| COCCN=C1N[C@@H](c2ccc(Br)cc2)C(C(=O)OC)=C(C)N1Cc1ccccc1 | -55.3% |
| Cc1nnc(SCC(=O)NCC2CCCO2)n1-c1ccccc1 (centres unmarked) | -4.28% |
| O=C(COC(=O)c1c[nH]c(=O)[nH]c1=O)NCc1ccccc1 | -12.2% |
| CCc1nc(Nc2ccccc2)c2oc3ccccc3c2n1.Cl | -5.28% |
| CCc1cc2ccc(C)cc2nc1SCC(=O)N1CCN(C(=O)c2ccco2)CC1 | -56% |
| Cn1c(CCN2CCCCC2)nc2cc(NC(=O)COc3ccc([N+](=O)[O-])cc3)ccc21 | -63.1% |
| CCN1CCN(c2c(Cl)cccc2NC(=O)c2ccco2)CC1 | -73.4% |
| COc1ccc(N2CCN(Cc3cc(=O)oc4cc(-c5ccccc5)c(O)cc34)CC2)cc1 | -0.18% |
| CC1(C)CC(=O)C(C=NCCN2CCN(C(=S)Nc3ccccc3)CC2)=C(O)C1 | -11.3% |
| O=C(NC1CONC1=O)OCC(Cl)(Cl)Cl (centres unmarked) | 8.91% |
| Cc1ccc(-n2cc(CN3CCCN(C=O)CC3)c(-c3ccc(F)cc3)n2)cc1 | -18.7% |
| O=C(NCCN1CCN(C(=O)c2cc3ccccc3oc2=O)CC1)c1cc2ccccc2oc1=O | -15.9% |

| Compound | hERG current change (%, negative = inhibition) at 10uM |
| --- | --- |
| O=C(CCOc1ccccc1)N1CCN(S(=O)(=O)c2cccs2)CC1 | -9.15% |
| COc1ccccc1CNC(=O)C1COc2ccccc2O1 (centres unmarked) | -15.1% |
| Cc1nc(C)c(-c2csc(Nc3ccc(F)cc3)n2)s1 | -25.1% |
| COc1ccc(OC)c(NC(=O)C2CCCN(S(=O)(=O)c3c(C)noc3C)C2)c1 (centres unmarked) | -16.8% |
| O=C(Cn1c(NCCO)nc2ccccc21)NCC(F)(F)F | 10.4% |
| Cc1ccc(NC(=O)CCCNC(=O)c2ccc(Cl)cc2)cc1S(=O)(=O)N1CCOCC1 | -17.9% |
| CCOC(=O)COc1cc(OCC(=O)OCC)c2c(=O)cc(-c3ccccc3)oc2c1 | -62.6% |
| CSc1ncc(CN2CCCC(C(=O)c3sccc3C)C2)cn1 (centres unmarked) | -55.2% |
| Cc1c(Cl)cccc1-n1ccnc1SCC(=O)O | 18.2% |
| COc1ccc(-n2nc(C(=O)NCC(=O)NC(C)C)c3ccccc3c2=O)c(OC)c1 | 11.3% |
| CC(=O)c1ccc(N2Cc3ccccc3C2=NC(=O)c2cccs2)cc1 | -20.6% |
| Cc1[nH]c2ccccc2c1/C=N/Nc1ccc([N+](=O)[O-])cc1 | 3.95% |
| COc1ccc(Cl)cc1C(=O)CSc1nnnn1C1CCCC1 | -6.05% |
| O=C(O)C(=O)O.c1ccc(COc2ccc(OCCN3CCCCC3)cc2)cc1 | -70.2% |
| CCOc1cc(Br)c(C=O)cc1OCC | 22.1% |
| O=C(NCCO)c1ccc2[nH]c3c(c2c1)CCCC3 | -0.0914% |
| COc1ccccc1C1SCCN1C(=O)c1ccc([N+](=O)[O-])cc1 (centres unmarked) | -38.7% |
| O=C(NCCc1ccc(C(F)(F)F)cc1)C1CCC(=O)N(CCCN2CCCC2=O)C1 (centres unmarked) | 13.1% |
| Cc1ccc(Oc2ccc(C(=O)NC3CCSC3=O)cn2)cc1 (centres unmarked) | 12% |
| CC(=O)c1cnc(N(C)C)s1 | 10% |
| Cc1[nH]c2ccc(OC(F)(F)F)cc2c1CCNCc1ccc(Cl)cc1.O=C(O)C(=O)O | -34.5% |
| CC(=O)c1ccc(NC(=O)CCCC(=O)c2ccccc2)cc1 | 12.6% |
| CCn1c(C(=O)N2CCC(C(=O)NCc3cccs3)CC2)cc2sccc21 | -63% |

| Compound | hERG current change (%, negative = inhibition) at 10uM |
| --- | --- |
| Cc1cccc(CC(=O)Nc2c3c(nn2-c2cccc(Cl)c2)CS(=O)C3)c1 (centres unmarked) | 6.32% |
| CCOc1ccc(N2C(=O)CC(N3CCN(C(=O)c4ccco4)CC3)C2=O)cc1 (centres unmarked) | -9.91% |
| COc1ccc(/C(C)=N/NC(=O)c2nnn(-c3nonc3N)c2-c2ccccc2)cc1 | 19.8% |
| O=C1CC(C(=O)N2CCOCC2)C2(CCCCC2)O1 (centres unmarked) | 17.8% |
| COc1ccc(NC(=O)CN2CCC(C(N)=O)CC2)cc1 | 2.76% |
| Cc1cccc(-c2nc(S(=O)(=O)c3ccc(F)cc3)c(NCCCN3CCOCC3)o2)c1 | -69.4% |
| Cc1ccc(N(CC(=O)NC2CCCC2)C(=O)CCCC(=O)Nc2ccccn2)cc1C | 2.86% |
| CSc1ccc(C(=O)C2CCCN(Cc3cccnc3)C2)cc1 (centres unmarked) | -53% |
| NC(=O)C1CCN(CC(=O)N2c3ccccc3CCc3ccccc32)CC1 | 19.3% |
| CC1=C(C(=O)NC(C)c2ccccc2)C2(CCC(C)CC2)OC1=O (centres unmarked) | -4.71% |
| Cc1cccc(Cn2c(C(=O)OC(C)C)cc3c2ccn3C)c1 | 6.07% |
| COc1ccc(C2c3ccc(O)cc3Oc3ncn(CCN4CCOCC4)c(=N)c32)cc1 (centres unmarked) | -28.1% |
| Cc1ccc(C)c(N2CCN(C(=O)C3CCCN(c4ncnc5c4nc4n5CCCCC4)C3)CC2)c1 (centres unmarked) | -33.6% |
| COCCSc1ccccc1C(=O)Nc1cc([N+](=O)[O-])ccc1OC | -28.8% |
| COc1ccccc1-n1cnc2cc(NS(=O)(=O)c3ccccc3)ccc21 | -57.5% |
| Cc1ccc(CN2CC(C(=O)N3CCN(S(=O)(=O)c4cccc(F)c4)CC3)CC2=O)cc1 (centres unmarked) | -32.6% |
| Cc1ccc(S(=O)(=O)N(Cc2ccc(Cl)cc2)c2ccccc2C(=O)NCc2ccco2)cc1 | -10.8% |
| COc1ccc(-c2nc3ccc([N+](=O)[O-])cc3[nH]2)cc1 | 13.5% |
| CCn1cc(C(=O)NCc2ccc3c(c2)OCO3)c(=O)c2cc(F)c(N3CCN(C(=O)c4ccco4)CC3)cc21 | -1.93% |
| CN(C)C(=O)c1cn(-c2ccccc2)nc1-c1cc2ccccc2o1 | -10.3% |
| COc1ccc(C(=O)N2CCN(c3ccccc3Cl)CC2)cc1S(=O)(=O)NC1CC1 | -32.7% |
| Cc1ccc(-c2cccc(C(=O)NCc3ccccc3)n2)c2ccccc12 | 17.8% |
| COC(=O)C1=C(C)N(Cc2ccccc2)C(=O)N[C@H]1c1ccccc1 | -13.5% |

| Compound | hERG current change (%, negative = inhibition) at 10uM |
| --- | --- |
| N/C(=N\OC(=O)c1ccccc1)c1ccn[nH]1 | -1.07% |
| CS(=O)(=O)c1cccc(C(=O)Nc2cccc(-c3nc4ccccc4[nH]3)c2)c1 | -56.7% |
| CS(=O)(=O)c1ccc2nc(NC(=O)C3CC(=O)N(c4ccccc4)C3)sc2c1 (centres unmarked) | -4.25% |
| CCOCCCNC(=O)C1CCN(c2cc(C)nc3c(-c4ccc(OC)c(OC)c4)c(C)nn23)CC1 | -7.5% |
| O=C(NCCOc1ccccc1)c1cc([N+](=O)[O-])ccc1N1CCOCC1 | -62.1% |
| CCc1ccccc1NC(=O)COc1cccc(-n2cnnn2)c1 | -8.5% |
| OCCNC(=S)Nc1ccc2c(c1)OCCO2 | 9.32% |
| CCNc1ccc(C(=O)OCC)cc1NC(=O)c1cc(S(=O)(=O)N2CCOCC2)ccc1C | -10.9% |
| COc1ccccc1/C=C/CN1CCC(Oc2cc(C(=O)NC3CC3)ccc2OC)CC1 | -76.5% |
| CCC(=O)N1N=C(c2ccc(Cl)cc2)CC1c1ccco1 (centres unmarked) | 0.74% |
| CCOC(=O)c1ccccc1NC(=O)COC(=O)C1CCCC1 | -2.49% |
| CC(NC(=O)c1cc(S(=O)(=O)N2CCOCC2)ccc1F)c1ccc(-n2ccnc2)cc1 (centres unmarked) | -72.2% |
| CN(C)CCCSc1nc(-c2ccccc2)nc2c1CCC2 | -50.3% |
| Cc1cccc(N2CCN(C(=O)CCNS(=O)(=O)c3ccc4c(c3)CCC(=O)N4)CC2)c1C | -44.6% |
| COc1ccc(NC(=S)N2CCC(c3nc4ccc(Cl)cc4[nH]3)CC2)c(OC)c1 | -42.6% |
| Cc1cccc(NC(=O)CCN2CCC(C(N)=O)CC2)c1 | 9.57% |
| NNC(=O)CC12CC3CC(C1)CC(n1ncnn1)(C3)C2 | -15.1% |
| COc1cccc(-c2nn(CCC#N)cc2C(=O)Nc2ccccc2Cl)c1 | 5.09% |
| O=C(O)c1ccc(-n2nncc2-c2ccccc2)cc1 | 8.58% |
| CCc1cc(=O)oc2c(CNC(Cc3ccccc3)C(=O)O)c(O)ccc12 (centres unmarked) | 9.3% |
| O=C(Cc1cn(Cc2cccc(Cl)c2)c2ccccc12)N1CCCCCC1 | -4.89% |
| CN(CCOc1ccccc1)C(=O)c1cc([N+](=O)[O-])ccc1N1CCOCC1 | -27.3% |
| O=C(NCCCN1CCCC1=O)NC1CCCCC1 | 10.9% |
